Data from PubChem BioAssay AID1159580 (chemical genetic matrix, 2015).
The campaign covered roughly 5,500 compounds. About 2,000 (36%) were called active. Another 18% or so got no clear call; they are omitted. No stated cut-off is given here; in the data, active means normalized growth mostly below about 0.91 (no sharp cut-off); inconclusive means no clear call, values can overlap the other calls; inactive means mostly above about 0.92. The list shows a part of the results.

Experiment: chemical genetic growth profiling, strain panel (AID 1159580);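 further: tested at 20 µM; growth read once vehicle control cultures reached saturation at 30 °C; 1 = growth at the plate median or of vehicle wells; lower values mean less growth of the strain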
Settings: S. cerevisiae deletion strains, growth OD

Measured: normalized growth

O=C(NC(=O)c1c(F)cccc1F)Nc1ccc(Cl)cc1
inactive: locus YAL021C, strain ccr4, hits give low values 1.03 | locus YAL026C, strain drs2, hits give low values 1.01 | locus YAL030W, strain snc1, hits give low values 1.02 | locus YBL061C, strain skt5, hits give low values 1.01 | locus YBR009C, strain hhf1, hits give low values 1.02 | locus YBR023C, strain chs3, hits give low values 1.02 | locus YBR171W, strain sec66, hits give low values 1.03 | locus YBR231C, strain swc5, hits give low values 1.04 | locus YBR279W, strain paf1, hits give low values 1.01 | locus YCL011C, strain gbp2, hits give low values 1 | locus YCL016C, strain dcc1, hits give low values 1.02 | locus YCL061C, strain MRC1, hits give low values 1.01 | locus YCL069W, strain vba3, hits give low values 0.996 | locus YCR088W, strain abp1, hits give low values 1 | locus YDL005C, strain med2, hits give low values 1.05 | locus YDL040C, strain nat1, hits give low values 1.03 | locus YDR001C, strain nth1, hits give low values 1.02 | locus YDR069C, strain doa4, hits give low values 1.03 | locus YDR137W, strain rgp1, hits give low values 1.01 | locus YDR159W, strain sac3, hits give low values 1.04 | locus YDR195W, strain ref2 1.11 | locus YDR297W, strain sur2, hits give low values 1.03 | locus YDR334W, strain swr1, hits give low values 1.01 | locus YDR335W, strain msn5, hits give low values 1.03 | locus YDR392W, strain spt3, hits give low values 0.955 | locus YEL003W, strain gim4, hits give low values 1.03 | locus YEL037C, strain rad23, hits give low values 1.01 | locus YEL061C, strain CIN8 (second series), hits give low values 1.01 | locus YER015W, strain faa2, hits give low values 1.02 | locus YER016W, strain bim1, hits give low values 1.03 | locus YER111C, strain swi4, hits give low values 1.01 | locus YER155C, strain BEM2 (second series), hits give low values 1.02 | locus YFR010W, strain ubp6, hits give low values 1.01 | locus YGL167C, strain pmr1, hits give low values 1.02 | locus YGL173C, strain kem1, hits give low values 1.01 | locus YGL227W, strain vid30, hits give low values 1.03 | locus YGL240W, strain doc1, hits give low values 1.02 | locus YGL253W, strain hxk2, hits give low values 1.01 | locus YHR013C, strain ard1, hits give low values 1.03 | locus YHR027C, strain rpn1, hits give low values 1.02 | locus YHR030C, strain SLT2, hits give low values 1.06 | locus YHR079C, strain IRE1, hits give low values 1.04 | locus YHR142W, strain chs7, hits give low values 1.01 | locus YJL092W, strain hpr5, hits give low values 1.02 | locus YJL095W, strain BCK1 (second series), hits give low values 1.01 | locus YJL095W, strain BCK1, hits give low values 1.03 | locus YJL115W, strain asf1, hits give low values 1.04 | locus YJL129C, strain trk1, hits give low values 1.02 | locus YJL154C, strain vps35, hits give low values 1.01 | locus YJL164C, strain tpk1, hits give low values 1 | locus YJL166W, strain qcr8, hits give low values 1.02 | locus YJL187C, strain SWE1, hits give low values 1.03 | locus YJR066W, strain TOR1, hits give low values 0.956 | locus YKL160W, strain elf1, hits give low values 1 | locus YKR026C, strain gcn3, hits give low values 1.01 | locus YKR091W, strain srl3, hits give low values 1.01 | locus YLL001W, strain dnm1, hits give low values 0.996 | locus YLL026W, hits give low values 1.02 | locus YLL041C, strain sdh2, hits give low values 1.01 | locus YLR027C, strain aat2, hits give low values 1.02 | locus YLR113W, strain HOG1, hits give low values 1.04 | locus YLR221C, strain rsa3, hits give low values 0.994 | locus YLR258W, strain gsy2, hits give low values 1.02 | locus YLR262C, strain YPT6 (second series), hits give low values 0.974 | locus YLR320W, strain mms22, hits give low values 0.988 | locus YLR342W, strain FKS1, hits give low values 1.02 | locus YLR357W, strain rsc2, hits give low values 1.06 | locus YLR370C, strain arc18, hits give low values 1.02 | locus YLR384C, strain iki3, hits give low values 1.03 | locus YML120C, strain ndi1, hits give low values 1 | locus YMR058W, strain fet3, hits give low values 1.02 | locus YMR125W, strain sto1, hits give low values 1.01 | locus YMR129W, hits give low values 1.02 | locus YMR205C, strain PFK2, hits give low values 1.04 | locus YMR231W, strain pep5, hits give low values 1.03 | locus YNL071W, strain lat1, hits give low values 1 | locus YNL183C, strain NPR1, hits give low values 0.954 | locus YNL209W, strain ssb2, hits give low values 1.02 | locus YNL248C, strain rpa49, hits give low values 1 | locus YNL322C, strain KRE1 (second series), hits give low values 1.02 | locus YNR049C, strain mso1, hits give low values 1.02 | locus YOR001W, strain rrp6, hits give low values 1.01 | locus YOR070C, strain gyp1, hits give low values 1.02 | locus YOR080W, strain dia2, hits give low values 1.03 | locus YOR083W, strain WHI5, hits give low values 0.968 | locus YOR106W, strain vam3, hits give low values 1.01 | locus YOR231W, strain MKK1, hits give low values 1.03 | locus YOR265W, strain rbl2, hits give low values 1.02 | locus YOR270C, strain vph1, hits give low values 0.932 | locus YOR290C, strain snf2, hits give low values 1.01 | locus YPL051W, strain arl3, hits give low values 1.01 | locus YPL078C, strain atp4, hits give low values 1 | locus YPL106C, strain sse1, hits give low values 1.02 | locus YPL240C, strain hsp82, hits give low values 1.04 | locus YPL256C, strain CLN2, hits give low values 1.12
